# Assay results published in PubChem BioAssay (NCATS).
# Values joined by “and” are separate entries in the source; they are usually repeats but may differ in a detail not shown here. Equal entries are not always repeated. Records with an inconclusive call do not appear. Unmarked numbers belong to inactive results. Calls follow the shape of the dose curve; as a rule, active = well fitted inhibition curve with a large enough effect in the signal ratio, with a control signal flat (not every such curve was filed as active); inconclusive = small, poorly fitted or top-dose-only effect, or effect the other way, or a change in a side signal; inactive = no such curve, though single readings can be large or run the other way; the % refers to the signal ratio.
# Target: Retinoic acid receptor RXR-alpha (Homo sapiens) (UniProt P19793)
# Sequence (P19793 whole entry, looked up): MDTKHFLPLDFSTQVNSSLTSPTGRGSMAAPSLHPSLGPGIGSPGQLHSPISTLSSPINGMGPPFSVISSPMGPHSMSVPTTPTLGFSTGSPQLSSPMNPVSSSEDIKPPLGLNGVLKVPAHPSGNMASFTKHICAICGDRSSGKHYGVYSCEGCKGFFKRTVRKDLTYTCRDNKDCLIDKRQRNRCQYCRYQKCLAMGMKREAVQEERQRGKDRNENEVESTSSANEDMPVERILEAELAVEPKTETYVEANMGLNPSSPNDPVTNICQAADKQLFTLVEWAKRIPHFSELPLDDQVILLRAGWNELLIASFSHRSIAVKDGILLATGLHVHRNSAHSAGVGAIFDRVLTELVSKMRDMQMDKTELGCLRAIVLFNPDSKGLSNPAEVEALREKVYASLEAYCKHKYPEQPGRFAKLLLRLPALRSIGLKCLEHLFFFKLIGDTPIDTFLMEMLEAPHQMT
# Test: qHTS assay for small molecule antagonists of retinoid X receptor alpha signaling (AID 588546)
# Conditions: HEK293T RXRa-UAS-bla, beta-lactamase ratio, antagonist mode
# Description: NIH Chemical Genomics Center [NCGC] U.S. Environmental Protection Agency [EPA] National Institutes of Environmental Health Sciences [NIEHS] National Toxicology Program [NTP] NCGC Assay Overview The Retinoid X receptor (RXR), a nuclear hormone receptor is expressed in liver, spleen, placenta, epidermis, central nervous system. These receptors are able to form homo and heterodimers with other nuclear receptors and due to this heterodimerizing ability, RXR functions as master regulators producing diverse physiological effects. Three subtypes of RXR exist; alpha, beta and gamma. Retinoid X receptor alpha (RXR-alpha) has potential roles in metabolic signaling pathways, skin alopecia, dermal cysts, cardiac development, insulin sensitization etc. Therefore screening environmental chemicals on RXR-alpha signaling can be used for the studies focused on such therapeutic applications.
# NCGC Assay Protocol Summary Using a beta-lactamase reporter-gene under control of Retinoid X receptor--alpha (RXR-alpha) response element, a cell-based assay [GeneBLAzer (RXR-alpha -UAS-bla assay developed by Invitrogen] was used to measure RXR-alpha ligands signaling. GeneBLAzer RXR-alpha -UAS-bla HEK293T cells were used with assay medium containing 2% charcoal-stripped FBS. The assay was performed in clear bottom black Greiner 1536-well plates. Library compounds were measured for their ability to inhibit the reporter gene activity. Compounds were screened in a titration series in 1536-well format. The fluorescence intensity (405 nm excitation, 460/530 nm emission) was measured using an EnVision plate reader. Data was normalized relative to 9-cis-retinoic acid control (500 nM, 100%), and DMSO only wells (basal, 0%). Concentration-response titration points for each compound were fitted to the Hill equation yielding concentrations of half-maximal inhibition (IC50) and maximal response (efficacy) values. qHTS protocol for RXR-alpha beta-lactamase assay in antagonist mode [Step] [Parameter] [Value] [Description] 1. Reagent; 5 uL; 2500 cells/well 2. Incubation; 37 C for 4 hrs 3. Compounds; 23 nL; 0.59 nM to 92 uM 4. Controls (DMSO); 23 nL 5. Agonist (Stimulator); 1uL; 9-cis-retinoic acid at 500 nM and 100 nM final concentrations 6. Incubation; 37 C for 18 hrs 7. Detection reagent; 1 uL of CCF4-dye 8. Incubation; RT for 2 hrs 9. Detection; Fluorescence; Envision plate reader
# % is scaled to controls: 0 for no effect and ±100 for the full control effect.
row,Structure (SMILES),max response
1,O=Cc1ccc2c(c1)OCO2,-12.4%
2,CCCCNC(=O)n1c(NC(=O)OC)nc2ccccc21,-15.6%
3,c1ccc(NNc2ccccc2)cc1,1.29% and 6.1%
4,CC(Cl)(Cl)Cl,5.12% and 15.9%
5,Nc1cccc2ccccc12,-9%
6,OCCBr,2.44%
7,S=C1NCCN1,-12.1% and 9.5%
8,Cc1cc(N=Nc2ccccc2C)ccc1N,-17.1%
9,ClCc1ccccn1,-12.8% and -17%
10,Cc1ccc([N+](=O)[O-])cc1,4.07%
11,CC(C)OS(C)(=O)=O,0.937%
12,Cl/C=C/CCl,3.74%
13,CCCCCC[N+](=O)[O-],-13.3%
14,ClC(Cl)Br,5.56%
15,CN(C)N=O,-0.776%
16,Cc1ccc(N)c(C)c1,-1.52%
17,N#CCCC#N,23.2%
18,O=S(=O)(Cl)c1ccccc1,-0.573% and -10.4%
19,Cc1ccc(N)cc1N,9.25% and -0.891%
20,OCC(Cl)CCl (stereo not given),-4.6%

row,Structure (SMILES),max response
1,Cc1ccc(OP(=O)(Oc2ccc(C)cc2)Oc2ccc(C)cc2)cc1,-1.31% and -25.6%
2,CN(C)c1ccc(N)cc1,-17.1%
3,Nc1ccc(-c2ccc(N)cc2)cc1,0.312%
4,O=[N+]([O-])c1ccc(O)c([N+](=O)[O-])c1,9.93%
5,O=[N+]([O-])c1c(Cl)c(Cl)c(Cl)c(Cl)c1Cl,-5.68%
6,O=[N+]([O-])CCO,-8.95%
7,CCCCOCC1CO1 (stereo not given),20.3%
8,C=CCO,7.67%
9,C1CC2OC2CC1C1CO1 (stereo not given),10.1% and -3.3%
10,O=c1ccc(=O)[nH][nH]1,-4.77% and 2.87%
11,O=C(O)C(Cl)Br (stereo not given),0.341%
12,Cc1cc(C)cc(OP(=O)(Oc2cc(C)cc(C)c2)Oc2cc(C)cc(C)c2)c1,28.5%
13,COC(=O)Nc1cccc(OC(=O)Nc2cccc(C)c2)c1,4.03%
14,COC(C)(C)C,6.43%
15,c1ccc2c(c1)CCNC2,19.2%
16,CC(C)(OOC(C)(C)c1ccccc1)c1ccccc1,4.95%
17,Cc1ccc2c(C)cccc2c1,4.66%
18,CCC#N,10.5%
19,C=CC(=O)OCCN(C)C,5.11%
20,CCN(CC)N=O,1.08%
